Epigenetic reg = regulators of epigenetic silencing causing reporter derepression in mouse cells; murine LDR cells, GFP reporter derepression, 30 h; Potency, µM (titrated, usually from 53.9 µM), for inactives: top-dose GFP activation, most hits filed as activators; 280,000 tested, 0.2% active; note: % of control where 0% means no effect; nearly all actives have a fitted effect of over 60% in size
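Reporter derepression read as number of fluorescent GFP-positive objects, 20-120 um in size, counted by laser-scanning cytometer. Mouse LDR line with an epigenetically silenced CMV-GFP locus; compound incubation 30 h, 37 C.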
RORg inh = blocks mouse ROR gamma transcriptional activity; P51450; Drosophila S2 Gal4-RORgamma UAS-luciferase reporter, 20 h; Potency, µM (highest dose often 53.6 µM), for inactives: at the top dose activity change, negative = inhibition, actives largely listed as inhibitors; 310,000 tested, 5.4% active; AID 2551; note: % is set by controls: 0 for no effect and ±100 for the full control effect; nearly all actives have a fitted effect of over 60% in size
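Drosophila S2 cells stably expressing Gal4-DBD/mouse RORγ fusion under metallothionein promoter plus UAS-luciferase; compound 1 h, then 700 uM CuSO4 induction for 20 h at ambient temperature; inhibition read as reduced luminescence.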
VP16 counter = inhibits Gal4-VP16 luciferase reporter, ROR gamma counter-screen; Drosophila S2 Gal4-VP16 UAS-luciferase, luminescence, 20 h; Potency, µM (series often up to 53.6 µM), for inactives: top-dose activity, negative = inhibition, most hits filed as inhibitors; 310,000 tested, 3.5% active; AID 2546;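 note: Gal4-VP16 expression switched on by copper sulfate through the metallothionein promoter; % is set by controls: 0 for no effect and ±100 for the full control effect; nearly all actives have a fitted effect of over 50% in size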
Sfp PPTase inh = inhibitors of Bacillus subtilis Sfp phosphopantetheinyl transferase; Q9F4F7; Biochemical Sfp PPTase activity, qHTS; Potency, µM, for the others: largest response in the series, negative = inhibition, hits mostly inhibitors; 310,000 tested, 3.5% active;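 note: the enzyme is Sfp with the accession as filed and its product quenches rhodamine fluorescence; 0% = enzyme reaction without inhibitor and -100% = no enzyme wells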
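Compounds were incubated with enzyme (final 15 nM) for 15 min at room temperature before substrate addition started the reaction. Fluorescence at 525 nm excitation, 598 nm emission was recorded immediately and after 30 minutes.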
PINK1 expr mod = PINK1 expression modulation; PINK1 immunofluorescence, high-content cytometry, 24 h; Potency, µM (doses to about 76.6 µM), inactives show at the top dose activation (PINK1 increase), usual class: activators; 410,000 tested, 0.2% active; active = well fitted activation curve with a large enough effect; inconclusive = small, poorly fitted or top-dose-only effect; cell line not stated here; note: % of control where 0% means no effect; nearly all actives have a fitted effect of over 65% in size
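A stable cell line was treated with compounds at 5 concentrations for 24 hours, with CCCP as control. PINK1 levels and mitochondrial localization were measured by immunofluorescence with mitochondrial, cell and nuclear markers after fixation, read by laser-scanning cytometry.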
ClpP mod = qHTS Assay for Activators of ClpP. ATP-dependent Clp protease proteolytic subunit (Bacillus subtilis (strain 168)), P80244. purified B. subtilis ClpP, FRET peptide cleavage, 20 min. Potency, µM (doses to about 57.5 µM), inactives show top-dose activity change, negative = active. 340,000 tested, 1.9% active. AID 651965, 2013; active = well fitted falling curve with a large enough effect; inconclusive = small, poorly fitted or top-dose-only effect; inactive = no such curve, though single readings can be large or run the other way; note: the source files actives as falling curves though it sought activators and does not explain the sign; nearly all actives have a fitted effect of over 65% in size
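ClpP 10 microg/mL final, pH 8 Tris/KCl buffer with BSA, glycerol, Tween-20; compound pinned in; FRET-FV substrate; RT 20 min; Ex320/Em430; ΔFRET vs ADEP 5.8 microM, DMSO, no enzyme.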
Numbers without * were called inactive; ? = inconclusive; · = no result given; ! = not active in a repeat; [ ] = remark or other dose. Compounds with a hit are over-represented: about 8.1% of the library has one in this group of screens. Unless noted, calls come from the whole dose curve; as a rule, active = well fitted curve in the direction sought with a large enough effect; inconclusive = small, poorly fitted or top-dose-only effect, or another doubt; inactive = no such curve, though single readings can be large; an effect the other way counts as inactive or inconclusive. Potency is the fitted concentration of half-maximal effect.

SMILES	Epigenetic reg	RORg inh	VP16 counter	Sfp PPTase inh	PINK1 expr mod	ClpP mod
C=CCN1C(=O)/C(=c2\sc3nc(=O)c(Cc4ccc(OC)c(OC)c4)nn3c2=O)c2ccccc21	0%	?	?	16µM*	-1%	·
COc1cccc(CNC(=O)c2cc3oc4ccccc4c3n2C)c1OC	2%	4%	-11%	-15%	1%	25µM*
O=C(COc1ccc2ccccc2c1Br)NC(=S)Nc1cccc(CO)c1	0%	7.9µM*	10µM*	-10%	-3%	-2%
COc1ccc(-c2nc(CSCC(=O)NCc3ccccc3Cl)c(C)o2)cc1OC	-1%	·	·	·	1%	20µM*
CCN(c1ccccc1)c1nnc(NC(=O)Nc2cccc(Cl)c2C)s1	-6%	·	·	·	-1%	0%
CC1=NN(C(=O)c2ccc(Cn3ccc([N+](=O)[O-])n3)cc2)C(O)(C(F)(F)F)C1 (stereo not drawn)	1%	10µM*	13µM*	2%	2%	1%
Cc1cc(C(=O)CSc2nnc(-c3cccs3)n2Cc2ccccc2)c(C)n1C	-3%	43%	3%	-23%	-1%	5%
N#C/C(=C/c1ccc(N2CCOCC2)o1)c1nc2ccccc2[nH]1	16µM*	-80%	?	20µM*	25µM*	3%
Cc1ccc(NC(c2cccc(Cl)c2)c2nnc(-c3ccccc3)o2)cc1F (stereo not drawn)	1%	·	·	·	5%	-2%
COCC(=O)Nc1cc(C(=O)N2CC3(C)CC2CC(C)(C)C3)c2c(c1)nc(-c1ccncc1)n2C (stereo not drawn)	·	·	·	·	0%	·
O=C(Nc1cccc(-c2cn3cccnc3n2)c1)c1ccco1	4%	2%	2%	-13%	3%[38.3 µM]	-4%
O=C(NC(=S)Nc1cccc(F)c1)c1cccc([N+](=O)[O-])c1	0%	1.6µM*	6.3µM*	?	2%	-1%
CC(=O)NN1C(=O)c2ccc3c4c(ccc(c24)C1=O)C(=O)N(NC(C)=O)C3=O	·	11µM*	11µM*	7%	-1%	-3%
COc1cc(OC)cc(C(=O)NCC2Cc3cccc(-c4nc(C)cnc4C)c3O2)c1 (stereo not drawn)	·	·	·	·	0%	·
CC(=O)Oc1cc(OC(C)=O)c2c(c1)OC(c1ccc(OC(C)=O)c(OC(C)=O)c1)C(OC(C)=O)C2 (stereo not drawn)	14%	0%	16µM*!	-6%	1%	·
CCOc1cccc2sc(N(CCCN(C)C)C(=O)c3ccc(S(=O)(=O)N(C)Cc4ccccc4)cc3)nc12	·	-65%	?	56µM*	-1%	39%
CCc1ccc2c(CN(C)Cc3ccccc3OC)cc(=O)oc2c1	·	3%	7%	45µM*	5%	·
O=C(Nc1ccc(N2CCC(c3ccccc3)C2)c(C(=O)O)c1)c1ccc(Cl)cc1 (stereo not drawn)	0%	·	·	·	1%	0%
Cc1ccc(C(=O)Nc2ccc3c(c2)N(C)C(=O)c2ccccc2S3)cc1F	0%	·	·	·	3%	?
Cn1cnnc1SCC(=O)Nc1sc2c(c1C#N)CCCCC2	0%	?	?	50µM*	?	1%
COCCNC(=O)C1(C(F)(F)F)C/C(=C\CCO)CCCO1 (stereo not drawn)	·	9%	1%	21%	·	·
C=C1C=C(C)n2ncc(C(=O)Nc3ccc(F)cc3F)c2N1	·	·	·	·	2%	-3%
CC(=O)c1ccc(NC(=S)NCCc2cccc(Cl)c2)cc1	1%	18µM*	?	4%	?	·
COc1ccc(C(=O)CC(=O)C(=O)Nc2ccc(C)c(C)c2)cc1	·	13µM*	?	3%	1%	·
CC[C@H](C)[C@H](NC(=O)[C@H](CC(=O)O)NC(=O)[C@H](CC(N)=O)NC(=O)[C@@H](NC(=O)[C@H](CCCNC(=N)N)NC(=O)[C@@H](NC(=O)[C@@H](NC(=O)[C@@H](NC(=O)[C@@H](NC(=O)[C@H](CCCCN)NC(=O)[C@@H](NC(=O)[C@H](CC(C)C)NC(=O)[C@@H](NC(=O)[C@H](CCCCN)NC(=O)[C@@H](NC(=O)[C@H](CC(=O)O)NC(=O)[C@H](CC(=O)O)NC(=O)[C@H](CCC(N)=O)NC(=O)[C@@H](NC(=O)[C@H](CCCCN)NC(=O)[C@H](CCC(N)=O)NC(=O)[C@@H](NC(=O)[C@@H]1CCCN1C(=O)[C@@H](N)C(C)C)[C@@H](C)CC)C(C)C)[C@@H](C)O)[C@@H](C)O)[C@@H](C)CC)[C@@H](C)O)[C@@H](C)CC)C(C)C)[C@@H](C)O)[C@@H](C)CC)C(=O)N[C@@H](CO)C(=O)N[C@@H](Cc1cnc[nH]1)C(=O)N[C@H](C(=O)N[C@@H](CCC(N)=O)C(=O)N[C@@H](CO)C(=O)N[C@H](C(=O)N[C@@H](CO)C(=O)N[C@@H](CO)C(=O)N[C@@H](CCCCN)C(=O)N[C@@H](CCC(N)=O)C(=O)N[C@@H](CCCCN)C(=O)O)C(C)C)[C@@H](C)O	·	9%	-4%	2%	·	·
SMILES	Epigenetic reg	RORg inh	VP16 counter	Sfp PPTase inh	PINK1 expr mod	ClpP mod
COC(=O)c1c(NC(=O)CCC(=O)O)sc2c1CCCCC2	0%	-12%[10 µM]	-2%	0%	-2%	-10%
CC(C)(C)C(=O)/C(=C/c1ccncc1)n1cncn1	-4%	1µM*	2.8µM*	35µM*	-3%	-2%
CN1CCN(C2(CNC(=O)c3ccc(C(C)(C)C)cc3)CCCCC2)CC1	-2%	·	·	·	-1%	-4%
Cc1[nH]nc2c1C1(CCN(C(=O)OCc3ccccc3)CC1)C(C#N)=C(N)O2	-1%	5µM*	?	4%	1%	1%
S=C(NCCc1ccccn1)Nc1ccc(Cl)c(Cl)c1	0%	5.6µM*	7.1µM*	-5%	0%	-2%
CCOc1ccc(-c2nnc(-c3ccco3)o2)cc1OCC	1%	35%	?	12%	11%	22µM*
CC1CC(=O)c2c(cc3c(-c4c(O)cc(O)c5c(O)c6c(cc45)OC(C)CC6=O)c(O)cc(O)c3c2O)O1 (stereo not drawn)	15%	5µM*	13µM*	30%	2%	1%
S=C(NCCCCc1ccccc1)NCc1ccccc1	·	16µM*	?	3%	3%	-3%
COc1ccccc1NC(=O)c1nnn(CC(=O)Nc2cccc(SC)c2)c1N	-17%	6.3µM*	?	17%	3%[38.3 µM]	17%
CC(Oc1ccccc1)C(=O)OCc1cc(=O)n2nc(C(C)C)sc2n1 (stereo not drawn)	0%	·	·	·	0%	-2%
CCc1ccc(C(=O)NC(=S)Nc2ccc3c(c2)OCCO3)cc1	-1%	7.1µM*	7.1µM*	?	3%	-1%
Cc1nc(-c2ccc(F)cc2)sc1CCNC(=O)Cc1ccc(F)cc1	0%	·	·	·	1%	-10%
COc1ccc2nc(N=Nc3c(O)ccc4ccccc34)sc2c1	-2%	1µM*	4.5µM*	3%	·	·
O=C(NCc1cccc(F)c1)c1ccc(-n2cnc3cccnc32)cc1	0%	·	·	·	0%	-3%
C#CCn1cc(/C=N/NC(=O)COc2cccc3cccnc23)c2ccccc21	10%	12%	-13%	-28%	-2%	-6%
CC(=O)Nc1sc(N/N=C\c2ccco2)nc1-c1cccs1	-1%	-118%	?	18µM*	5%	-3%
S=C(Nc1ccccc1Cl)NC1CCCCCC1	2%	3.5µM*	10µM*	15%	-2%	-2%
Cc1ccccc1NC(=O)Cn1c(C)nc2ccc(NC(=O)C3CC3)cc2c1=O	1%	9%	-9%	-6%	-3%[38.3 µM]	-13%
CCOc1ccc2ccccc2c1C1NC(=O)N(C)C(C)=C1C(=O)OCCOC (stereo not drawn)	·	-14%	-5%	17%	1%	-1%
O=C(Nc1cccc(S(=O)(=O)N2CCCCCC2)c1)c1ccc(Cl)nc1	·	·	·	·	7%	·
COCCCNC(=S)Nc1cccc(SC)c1	-1%	1.6µM*	11µM*	-7%	3%	·
O=C(OCc1ccccc1)C1=NNC2C(=O)N(c3ccccc3)C(=O)C12 (stereo not drawn)	0%	-1%	4%	37%	0%	22µM*
COc1ccccc1N1CCN(CCCn2c(=S)[nH]c3ccccc3c2=O)CC1	·	13µM*	?	9%	3%	-2%
COc1ccc(-c2oc3cccnc3c2C#CCO)cc1	·	?	-6%	6%	-1%	4%

From PubChem BioAssay
